Assay outcomes deposited in PubChem BioAssay by National Center for Advancing Translational Sciences (NCATS).
Tau fibril FP – blocks human tau fibril formation measured by polarization; P10636; K18 P301L tau heparin fibrillization, Alexa594 FP, 6 h; Potency, µM (titrated, usually from 57.7 µM), inactives show at the highest dose activity, negative = inhibition, usual class: inhibitors; hit rate 0.39% among 280,000; active = well fitted curve in the direction sought with a large enough effect; inconclusive = small, poorly fitted or top-dose-only effect, or another doubt; inactive = no such curve, though single readings can be large; an effect the other way counts as inactive or inconclusive; note: nearly all actives have a fitted effect of over 55% in size
Target sequence (P10636 561-689 P618L limits assumed): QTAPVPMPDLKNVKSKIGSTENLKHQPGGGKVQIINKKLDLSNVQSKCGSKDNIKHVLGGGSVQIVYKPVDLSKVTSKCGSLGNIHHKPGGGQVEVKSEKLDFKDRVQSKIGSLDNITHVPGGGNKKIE
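Human K18 P301L fragment (15 uM unlabeled plus 0.24 uM Alexa 594-labeled) in 100 mM sodium acetate pH 7 with compound, aggregation induced by 20 uM heparin for 6 hr at 37 C. ThT (30 uM) added for 1 hr, then Alexa 594 FP read.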
Tau fibril ThT – inhibitors of human tau fibril formation, thioflavin T binding; P10636; recombinant tau K18 P301L, heparin-induced fibrillization, ThT fluorescence; Potency, µM (titrated, usually from 57.4 µM), without a hit: top-dose activity, negative = inhibition, hits mostly inhibitors; hit rate 2.1% among 270,000; AID 1460; active = well fitted curve in the direction sought with a large enough effect; inconclusive = small, poorly fitted or top-dose-only effect, or another doubt; inactive = no such curve, though single readings can be large; an effect the other way counts as inactive or inconclusive; note: nearly all actives have a fitted effect of over 55% in size
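K18 P301L tau (15 uM + 0.24 uM Alexa 594-tagged), heparin 20 uM, NaOAc pH 7, 6 h 37 C; ThT 30 uM, 1 h RT, ex 450/em 510 nm.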
ALDH1A1 block – ALDH1A1 (human) enzyme inhibition; P00352; Purified ALDH1A1, NADH fluorescence, propionaldehyde substrate; Potency, µM (titrated, usually from 75.3 µM), for inactives: top-dose activity, negative = inhibition, usual class: inhibitors; hit rate 7.3% among 220,000; AID 1030;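 note: plate controls were no enzyme wells and a reference inhibitor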
JMJD2E inh – JMJD2E (human) inhibition. Potency, µM (highest dose often 57.1 µM), inactives show at the highest dose activity change, negative = inhibition, most hits filed as inhibitors. hit rate 1.6% among 230,000. B2RXH2. JMJD2E catalytic domain, FDH-coupled NADH fluorescence (FDH is formaldehyde dehydrogenase);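 note: 0% = wells with enzyme and -100% = buffer wells without enzyme; nearly all actives have a fitted effect of over 50% in size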
Target sequence (B2RXH2 1-337 limits assumed): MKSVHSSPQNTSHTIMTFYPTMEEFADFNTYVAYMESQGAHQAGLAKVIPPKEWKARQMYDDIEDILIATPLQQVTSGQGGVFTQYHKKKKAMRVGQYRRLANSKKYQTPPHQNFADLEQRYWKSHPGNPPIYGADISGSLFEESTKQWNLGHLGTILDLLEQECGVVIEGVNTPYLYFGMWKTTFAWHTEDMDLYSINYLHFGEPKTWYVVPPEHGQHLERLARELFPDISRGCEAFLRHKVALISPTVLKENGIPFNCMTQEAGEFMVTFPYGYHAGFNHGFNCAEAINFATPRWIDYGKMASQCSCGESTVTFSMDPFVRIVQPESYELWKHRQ
Tau fluor counter – counter-screen for tau fibril formation inhibitors; Potency, µM (doses to about 57.7 µM), for the others: top-dose activity change, negative = decrease; tau K18 P301L (four-repeat tau fragment) Alexa594 fluorescence, heparin fibrillization; AID 1463; hit rate 0.93% among 280,000; active = well fitted curve in the direction sought with a large enough effect; inconclusive = small, poorly fitted or top-dose-only effect, or another doubt; inactive = no such curve, though single readings can be large; an effect the other way counts as inactive or inconclusive; note: nearly all actives have a fitted effect of over 55% in size
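Human K18 P301L tau (15 uM unlabeled plus 0.24 uM Alexa 594-labeled, final) in 100 mM sodium acetate pH 7 was mixed with compound and 20 uM heparin and incubated 6 hr at 37 C.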
HPGD inh – blocks human HPGD enzyme activity. AID 894. P15428. purified HPGD, NADH fluorescence kinetic, PGE2 substrate. Potency, µM, for inactives: at the highest dose activity change, negative = inhibition, hits mostly inhibitors. hit rate 4.3% among 150,000
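NADH formation kinetics: reaction with 30 uM PGE2 and 1 mM NAD+ (final), 20 nM enzyme, Tris-HCl pH 8 with Tween 20, after 15 min compound preincubation at room temperature. Fluorescence change, last versus first of five reads.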
* hit, by the source's call; [ ] = another dose, or the depositor's remark. The list is not random: actives were taken first. Their share in the collection is about 9.9%. Unless noted, calls come from the whole dose curve; as a rule, active = well fitted inhibition curve with a large enough effect (not every such curve was filed as active); inconclusive = small, poorly fitted or top-dose-only effect, or another doubt; inactive = no such curve, though single readings can be large or run the other way. Unless noted, % is set by controls: 0 for no effect and ±100 for the full control effect; potency is the fitted concentration of half-maximal effect.

Screening COc1ccc2c(c1)cc(C(=O)O)n2C returned Tau fibril FP 0%, Tau fibril ThT -1%, ALDH1A1 block inconclusive, JMJD2E inh inconclusive, Tau fluor counter 0% and HPGD inh inconclusive.
`CC(C)c1ccc(NS(=O)(=O)c2ccc3[nH]cc(C(=O)N4CCCC4)c(=O)c3c2)cc1` gave Tau fibril FP -5%, Tau fibril ThT -2% and Tau fluor counter -19%.
Screening CCC(C)(C)NC(=O)c1ccc(Sc2nncn2C)c([N+](=O)[O-])c1 returned Tau fibril FP 2%, Tau fibril ThT 6%, ALDH1A1 block 9%, JMJD2E inh -3%, Tau fluor counter 4% and HPGD inh -9%.
CN1CC=C2C(C#N)=C(N)C(C#N)(C#N)[C@H](c3cccc(Cl)c3)C2C1 (stereo not given in full) was read as Tau fibril FP inconclusive, Tau fibril ThT 20µM*, ALDH1A1 block inconclusive, JMJD2E inh inconclusive, Tau fluor counter -27% and HPGD inh inconclusive.
For CN(c1ccccc1)c1ccc(/C=C/[N+](=O)[O-])cc1 the results were Tau fibril FP 1%, Tau fibril ThT -14%, ALDH1A1 block 8.9µM*, JMJD2E inh 3%, Tau fluor counter -18% and HPGD inh 32µM*.
Screening COc1ccc(C(=O)CC(=O)C(=O)NCCc2cccc(C)c2)cc1 returned Tau fibril FP 9%, Tau fibril ThT 5%, ALDH1A1 block 2.2µM*, JMJD2E inh -1%, Tau fluor counter 0% and HPGD inh -24%.
For Cc1cc(N2CCCC2)ccc1/C=N/n1cnnc1 the results were Tau fibril FP -5%, Tau fibril ThT 7.1µM*, ALDH1A1 block inconclusive, JMJD2E inh inconclusive, Tau fluor counter -29% and HPGD inh inconclusive.
`COc1ccc(NC(=O)CSc2nc3[nH]ncc3c(=O)n2-c2ccccc2C)cc1OC` gave Tau fibril FP 12%, Tau fibril ThT -5%, ALDH1A1 block 28µM*, JMJD2E inh -9%, Tau fluor counter -20% and HPGD inh -8%.
Screening CCCCn1c(-c2csc3c2CCCC3)n[nH]c1=S returned Tau fibril FP -3%, Tau fibril ThT inconclusive, ALDH1A1 block inconclusive, JMJD2E inh -7%, Tau fluor counter -16% and HPGD inh 16µM*.
Screening Cc1ccc2nc(C)cc(C(=O)OCC(=O)c3ccc(Cl)c([N+](=O)[O-])c3)c2c1 returned Tau fibril FP -6%, Tau fibril ThT inconclusive, ALDH1A1 block 20µM*, JMJD2E inh -11%, Tau fluor counter -27% and HPGD inh -19%.
Screening COCCCN(C(=S)NC(=O)c1ccc(Br)cc1)c1c(N)n(Cc2ccccc2)c(=O)[nH]c1=O returned Tau fibril FP -1%, Tau fibril ThT -12%, ALDH1A1 block -10%, JMJD2E inh -27% and Tau fluor counter -1%.
Screening O=C(c1ccc(Cn2c(=S)[nH]c3ccccc3c2=O)cc1)N1CCN(c2ccccn2)CC1 returned Tau fibril FP -9%, Tau fibril ThT 4%, ALDH1A1 block inconclusive, JMJD2E inh -15% and Tau fluor counter -23%.
Screening CCCCC/C=C\C/C=C\C=C\[C@@H](O)C/C=C\CCCC(=O)O returned Tau fibril FP 2%, Tau fibril ThT -18%, ALDH1A1 block 1%, JMJD2E inh -7%, Tau fluor counter -17% and HPGD inh -8%.
COc1ccc(NC2c3ncccc3C(=O)N2Cc2cccs2)cc1 (stereo not given) was read as Tau fibril FP 8%, Tau fibril ThT -7%, ALDH1A1 block 3.2µM*, JMJD2E inh 6% and Tau fluor counter -2%.
Screening O=C1NC2(CCCCC2)C(=O)N1/N=C/c1ccc(O)cc1O returned Tau fibril FP -11%, Tau fibril ThT -5%, ALDH1A1 block inconclusive, JMJD2E inh 16%, Tau fluor counter -7% and HPGD inh inconclusive.
Screening O=C(O)c1ccc(N/N=C/c2ccc(-c3ccccc3Cl)o2)cc1 returned Tau fibril FP 14%, Tau fibril ThT inconclusive, JMJD2E inh inconclusive and Tau fluor counter inconclusive.
Screening Cc1coc2c1c(C)cc1oc(=O)c(CC(=O)NCCc3ccc(Cl)cc3)c(C)c12 returned Tau fibril FP 1%, Tau fibril ThT 6% and Tau fluor counter 3%.
